Compound activity deposited in PubChem by National Center for Advancing Translational Sciences (NCATS).
Sampled rows, rich in hits. Any-hit rate of the full collection: about 2.6%.
Nrf2 ARE act: qHTS of Nrf2 Activators; AREc32 ARE-luciferase reporter (MCF7-derived line), luminescence, 24 h; Potency, µM (top dose mostly 46.1 µM), most hits filed as activators; actives 0.31% (n = 410,000); AID 624171, 2012; further: nearly all actives have a fitted effect of over 65% in size
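Steps: seed AREc32_Fluc cells (1000/well, 5% FBS OPTI-MEM); incubate overnight at 37 deg C; add 23 nL compound; incubate 24 hr; add Steady-Glo; hold 30 min RT; read luminescence.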
AT treatment: qHTS Assay for Identifying a Potential Treatment of Ataxia-Telangiectasia; AID 485349, 2010; Potency, µM (series often up to 57.5 µM), hits mostly activators; actives 0.19% (n = 320,000); F2112 A-T fibroblasts, KAP-1 phosphorylation AlphaLISA; neocarzinostatin DNA damage 30 min before lysis; further: nearly all actives have a fitted effect of over 45% in size
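hTERT-immortalized A-T patient fibroblasts (F2112), 500 cells/well in OPTI-MEM, 1% FBS, got compounds for 60 min, then NCS for 30 min at 37C. Lysates were then assayed for phospho-KAP-1 by AlphaLISA (anti-pKAP1 donor, anti-KAP1 acceptor beads), 6 hr at 25C.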
A549 tox: Nrf2 qHTS screen for inhibitors: counterscreen for cytotoxicity. AID 504648, 2011. A549 ARE-Fluc cells, CellTiter-Fluor viability, 18-24 h. Potency, µM (doses to about 46 µM), hits mostly inhibitors. actives 0.16% (n = 390,000)
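A549 ARE_Fluc cells in 5% FBS OPTI-MEM were exposed to compounds in concentration-response for 18-24 h at 37 deg C. Viability was read by CellTiter-Fluor fluorescence (Ex 405/Em 525) after 30 min, before the luciferase read.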
TCR activator: Activators of T cell receptors: qHTS campaign. primary human leukocytes, anti-CD3, IL-2 HTRF, 48 h. Potency, µM (highest dose often 9.22 µM), actives largely listed as activators. 330,000 tested, under 10 active. AID 504894, 2011
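1) Mix primary human leukocytes, a-CD3 beads and compound. 2) Incubate 48 hr. 3) Add HTRF IL-2 reagents (a-IL-2-K, a-IL-2-d2).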
Nrf2 inh: Nrf2 qHTS screen for inhibitors. actives 2.1% (n = 360,000). A549 ARE-Fluc reporter, luciferase luminescence, 18-24 h. AID 504444, 2011. Potency, µM (doses to about 46 µM), actives largely listed as inhibitors; further: nearly all actives have a fitted effect of over 60% in size
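Reporter: ARE-Fluc in A549. Exposure: 18-24 h, 37 °C, 5% CO2, 5% FBS OPTI-MEM. Readouts: fluorescent cytotoxicity (CellTiter-Fluor), then luminescent Nrf2 signal after BugLite.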
CCT modulator: High-Throughput Screening for Modulators of Cytosolic Chaperonin Activity | purified chaperonin ATPase assay, HTRF ADP detection, 30 min | activity change, % (test concentration not listed), hits read low | actives 0.3% (n = 360,000); in the data active means activity change below about -30%
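ATPase activity: ADP formed was measured by HTRF Transcreener (665/615 nm ratio) after 30 min at 37 deg C with 10 uM ATP. Compounds screened at one 76 uM concentration against 40 or 20 nM TRiC in Tris pH 7.4/KCl/MgCl2/DTT buffer.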
A number is an active result; – = inactive; ? = inconclusive; · = no result shown. Unless noted, the call rests on the fitted dose curve; in most records, active means well fitted curve in the direction sought with a large enough effect; inconclusive means small, poorly fitted or top-dose-only effect, or another doubt; inactive means no such curve, though single readings can be large; an effect the other way counts as inactive or inconclusive.

SMILES	Nrf2 ARE act	AT treatment	A549 tox	TCR activator	Nrf2 inh	CCT modulator
O=C(CCN1C(=O)/C(=C/c2ccc3c(c2)OCO3)SC1=S)Nc1ccc(C(=O)O)cc1	–	–	–	–	–	–
CC(NC(=O)c1cc(COc2ccc3ncccc3c2)on1)c1ccc(F)cc1 (stereo not given)	–	–	–	–	?	–
O=C(CSc1nc2ccc([N+](=O)[O-])cc2[nH]1)NC1CCCCCC1	–	–	?	–	13µM	–
Cc1ccc(NC(=O)CSc2ncnc3ccccc23)cc1S(=O)(=O)N1CCCCC1	–	–	?	–	15µM	–
COc1ccc(C)cc1-n1nnnc1SCc1csc(C)n1	–	–	–	–	–	–
CN(Cc1ccccc1)C(=O)c1ccc(CSc2nc3cccnc3n2Cc2ccccc2F)cc1	–	·	?	·	?	·
Cc1cc(C)cc(C(=O)OCC(=O)Nc2cccc(S(=O)(=O)NC3=NCCCCC3)c2)c1	–	–	?	–	23.1µM	–
c1ccc(CN2CCC(CNc3ncnc4ccccc34)C2)cc1 (stereo not given)	–	·	–	–	21µM	–
Cc1cccc(-c2nc3c4ccccc4n(Cc4cccc(Cl)c4)c(=O)n3n2)c1	–	·	–	·	·	·
Cc1cc(N2CCCC2)nc2ccc(NC(=S)NCCCN3CCC(C)CC3)cc12	–	–	9.2µM	–	–	–
Cc1cc(C(=O)NC2CCCc3c2cnn3-c2ccc(C)c(C)c2)no1 (stereo not given)	–	–	–	–	10µM	–
COc1ccccc1C(=O)Nc1ccccn1	11µM	–	–	–	·	–
O=C1c2[nH]nc(-c3ccccc3O)c2C(c2ccc(Cl)cc2)N1CCc1ccccc1 (stereo not given)	–	·	?	·	?	·
Cc1ccc(OCc2ccc(C(=O)NCc3cccnc3)cc2)cc1C	–	–	–	–	23µM	–
Cc1cccc(N2CCN(C(=O)c3nn(C)c4c3CSc3ccccc3-4)CC2C)c1 (stereo not given)	–	·	–	·	–	·
COc1ccccc1/C=C/C(=O)c1c2c(c(C)[nH]c1=O)CCCC2	–	–	?	·	16µM	–
CCC(=O)N1CCC(NC(=O)Nc2ccc(OC(F)(F)F)cc2)CC1	–	–	–	–	–	–
COc1cccc(N2CCN(CC(=O)Nc3nnc(-c4ccccc4)s3)CC2)c1	–	–	–	–	12µM	–
CCc1nnc(NC(=O)Cc2ccc(S(=O)(=O)N3CCCCC3)cc2)s1	–	–	–	–	21µM	–
O=C(CN1C(=O)COc2ccccc21)NCCc1ccc(Cl)cc1	–	·	–	·	·	·
N#Cc1cc2sc3nc4ccccc4n3c2cc1C#N	·	–	·	·	·	·
COCCNC(=O)CN1C(=O)c2cccnc2Sc2ccccc21	–	·	–	·	?	·
c1ccc(NCCc2ccccn2)cc1	–	·	–	–	?	–
COc1cccc(NC(=O)CCC2CCN(C(=O)c3cccc(NC(C)=O)c3)CC2)c1	–	–	–	–	–	–
CCC(NC(=O)c1cc(COc2ccc(F)cc2Cl)on1)c1ccncc1 (stereo not given)	–	–	?	–	16µM	–
SMILES	Nrf2 ARE act	AT treatment	A549 tox	TCR activator	Nrf2 inh	CCT modulator
O=C(CC(=O)c1ccccn1)c1ccccc1	7.94µM	·	–	–	–	–
Oc1c(C(Nc2ccccn2)c2ccccn2)ccc2cccnc12 (stereo not given)	–	–	–	–	?	–
CC(=O)Nc1ccc2c(c1)C(=Nc1ccccc1)c1ccccc1-2	11.2µM	·	–	–	–	–
COCCn1c(=S)[nH]c2cc(C(=O)N3CCN(c4cccc(Cl)c4)CC3)ccc2c1=O	–	–	?	–	21µM	–
Cc1ccc(NC(=O)CCCN2C(=O)c3cccc4cccc(c34)C2=O)cc1	–	–	?	–	15µM	–
CC(C)COc1ccc(C(=O)Nc2cc(S(=O)(=O)N3CCOCC3)ccc2N2CCCC2)cc1	–	–	–	–	–	–
COc1ccc2[nH]c3c(c2c1)CCN1C(=O)C(CC(=O)NCc2ccco2)C[C@H](C(=O)N2CCCCC2)[C@@]31CCc1ccccc1 (stereo not given in full)	–	–	–	–	23.1µM	–
CCOC(=O)c1ccc(NC(=O)C23CCC(C)(C(=O)O2)C3(C)C)cc1 (stereo not given)	–	–	–	–	?	-38
Cc1ccc(NC(=O)N2CCC(CN3CCCCCC3)CC2)c(Cl)c1	–	·	–	·	?	·
C=CCn1c(C)c(/C=C/c2cc[n+](C)cc2)c2ccccc21	–	–	–	–	?	–
O=C(CCCN1C(=O)/C(=C/c2ccc3c(c2)OCO3)SC1=S)Nc1ccc(C(=O)O)cc1	–	–	–	–	10µM	–
COc1ccc(CN(CCN(C)C)c2ccccn2)cc1	–	–	–	–	–	–
CC1CN(c2nc3c(c(=O)n(Cc4ccc(Cl)c(Cl)c4)c(=O)n3C)n2C)CC(C)O1 (stereo not given)	–	–	?	–	23µM	–
COc1ccccc1N1CCN(C(=O)c2ccc3c(=O)n(Cc4ccc5c(c4)OCO5)c(=O)[nH]c3c2)CC1	–	–	–	–	15µM	–
O=C(CN1CCN(c2ccccn2)CC1)Nc1cccc(Br)c1	–	16µM	–	–	–	–
COc1ccc(/C(C)=N/Nc2nccnc2Cl)cc1	–	–	–	–	?	–
COc1cc(CN2CCN(Cc3ccc([N+](=O)[O-])cc3)CC2)c([N+](=O)[O-])cc1OC	–	–	–	–	20.6µM	–
O=C(Cc1nnc(CNC(=O)c2ccccc2)s1)Nc1ccc(C(F)(F)F)cc1Cl	·	·	–	·	–	·
CCOC(=O)c1sc(NC(=O)c2ccc(S(=O)(=O)N3CCCCC3)cc2)nc1-c1ccccc1	–	–	–	–	23µM	–
CN(CC(=O)Nc1ccccc1Br)C(=O)c1cc([N+](=O)[O-])ccc1N1CCOCC1	–	–	–	–	–	–
